In PubChem BioAssay (NCATS):
Inconclusive results are not listed. Where a call stands in place of a potency, no number is given. The source made the active and inactive calls. Unless noted, calls come from the whole dose curve; as a rule, active = well fitted curve in the direction sought with a large enough effect; inconclusive = small, poorly fitted or top-dose-only effect, or another doubt; inactive = no such curve, though single readings can be large; an effect the other way counts as inactive or inconclusive.

Tests used:
[1] = qHTS for Inhibitors of the Functional Ribonucleoprotein Complex (vRNP) of Lassa (LASV) Arenavirus: Viability assay - alamar blue signal for LASV Primary Screen (AID 1347083; calls by dose curve; tested in HEK293 reporter line; note: series mostly up to about 57 µM; nearly all actives have a fitted effect of over 80% in size)
[2] = qHTS for Inhibitors of the Functional Ribonucleoprotein Complex (vRNP) of Lymphocytic Choriomeningitis Arenaviruses (LCMV): Viability assay - alamar blue signal for LCMV Primary Screen (AID 1347085; calls by dose curve; tested in HEK293 reporter line; note: series mostly up to about 57 µM; nearly all actives have a fitted effect of over 80% in size)
[3] = molecular target: Nucleoprotein (Lymphocytic choriomeningitis virus (strain Armstrong)) (UniProt P09992); assay: qHTS for Inhibitors of the Functional Ribonucleoprotein Complex (vRNP) of Lymphocytic Choriomeningitis Arenaviruses (LCMV): LCMV Primary Screen - GLuc reporter signal (AID 1347086; calls by dose curve; note: series mostly up to about 57 µM; nearly all actives have a fitted effect of over 70% in size)
Sequence of Nucleoprotein (Lymphocytic choriomeningitis virus (strain Armstrong)) (P09992 whole entry, looked up): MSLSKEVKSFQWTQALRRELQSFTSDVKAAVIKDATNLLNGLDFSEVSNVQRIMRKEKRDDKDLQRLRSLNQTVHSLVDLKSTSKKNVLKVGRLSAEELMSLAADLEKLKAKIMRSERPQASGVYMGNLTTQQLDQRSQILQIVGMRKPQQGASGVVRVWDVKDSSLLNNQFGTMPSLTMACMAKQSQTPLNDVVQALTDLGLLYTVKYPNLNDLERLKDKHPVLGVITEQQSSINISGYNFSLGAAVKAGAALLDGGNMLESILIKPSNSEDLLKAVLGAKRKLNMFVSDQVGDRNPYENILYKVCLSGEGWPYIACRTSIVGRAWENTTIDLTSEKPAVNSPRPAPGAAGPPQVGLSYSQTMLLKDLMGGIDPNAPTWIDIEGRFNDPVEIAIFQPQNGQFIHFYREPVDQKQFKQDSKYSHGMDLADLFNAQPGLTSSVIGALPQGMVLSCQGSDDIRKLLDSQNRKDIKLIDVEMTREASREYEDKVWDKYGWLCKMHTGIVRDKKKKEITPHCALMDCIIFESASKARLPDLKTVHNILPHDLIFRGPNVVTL

[4] = qHTS of pediatric cancer cell lines to identify multiple opportunities for drug repurposing: Primary screen for TC32 cells (AID 1347089); note: nearly all actives have a fitted effect of over 60% in size
Summary of the method: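 A viability screen of TC32 cells was run over 48 h, with primary MIPE doses spanning 0.78 nM–46 µM and NPC doses 0.59 nM–46 µM. ATP luminescence (CellTiter-Glo) served as the read-out.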

[5] = qHTS of pediatric cancer cell lines to identify multiple opportunities for drug repurposing: Primary screen for DAOY cells (AID 1347090); note: series mostly up to about 46 µM; nearly all actives have a fitted effect of over 55% in size
Summary of the method: (§1)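 Eight- or eleven-point concentration series, 48 h treatment at 37 degrees C in growth media; readout CellTiter-Glo luminescence. Potency and efficacy were taken from the concentration-response curves.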

[6] = qHTS of pediatric cancer cell lines to identify multiple opportunities for drug repurposing: Primary screen for SJ-GBM2 cells (AID 1347091)
Summary of the method: as §1

[7] = qHTS of pediatric cancer cell lines to identify multiple opportunities for drug repurposing: Primary screen for A673 cells (AID 1347092); note: nearly all actives have a fitted effect of over 45% in size
Summary of the method: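 Titration-based qHTS on A673 cells: MIPE compounds spanned 11 points (0.78 nM to 46 µM final), NPC compounds 8 points (0.59 nM to 46 µM final). Viability after 48 h was measured by ATP luminescence.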

[8] = qHTS of pediatric cancer cell lines to identify multiple opportunities for drug repurposing: Primary screen for BT-37 cells (AID 1347094); note: series mostly up to about 57 µM
Summary of the method: (§2)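 CRCs from 8- or 11-point titrations (lowest final 0.59 nM NPC, 0.78 nM MIPE). Cell viability: CellTiter-Glo after 48 h incubation, 15 min room-temperature development, luminescence imaging.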

[9] = qHTS of pediatric cancer cell lines to identify multiple opportunities for drug repurposing: Primary screen for NB-EBc1 cells (AID 1347095)
Summary of the method: as §2

[10] = qHTS of pediatric cancer cell lines to identify multiple opportunities for drug repurposing: Primary screen for U-2 OS cells (AID 1347096); note: nearly all actives have a fitted effect of over 50% in size
Summary of the method: (§3)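 Cells (500-1,000/well) in growth media were settled 5 h at 37 degrees C, then given compounds for 48 h. Viability was read as CellTiter-Glo luminescence. Primary runs used MIPE at 11 points (0.78 nM-46 µM) and NPC at 8 points (0.59 nM-46 µM); follow-ups used 11 points.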

[11] = qHTS of pediatric cancer cell lines to identify multiple opportunities for drug repurposing: Primary screen for Saos-2 cells (AID 1347097); note: nearly all actives have a fitted effect of over 40% in size
Summary of the method: as §2

[12] = qHTS of pediatric cancer cell lines to identify multiple opportunities for drug repurposing: Primary screen for SK-N-SH cells (AID 1347098);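 note: DMSO served as neutral control and bortezomib at 2.3 µM as positive control; nearly all actives have a fitted effect of over 65% in size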
Summary of the method: (§4)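 Cells (500-1,000/well) rested 5 h, then received compounds for 48 h; metabolically active cells were measured by CellTiter-Glo luminescence. Final concentrations spanned up to 46 µM (MIPE, 11-point) or 0.59 nM-46 µM (NPC, 8-point) in primary screens, 11-point in follow-ups.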

[13] = qHTS of pediatric cancer cell lines to identify multiple opportunities for drug repurposing: Primary screen for NB1643 cells (AID 1347099); note: nearly all actives have a fitted effect of over 50% in size
Summary of the method: as §2

[14] = qHTS of pediatric cancer cell lines to identify multiple opportunities for drug repurposing: Primary screen for LAN-5 cells (AID 1347100)
Summary of the method: as §3

[15] = qHTS of pediatric cancer cell lines to identify multiple opportunities for drug repurposing: Primary screen for BT-12 cells (AID 1347101); note: nearly all actives have a fitted effect of over 25% in size
Summary of the method: as §4

[16] = qHTS of pediatric cancer cell lines to identify multiple opportunities for drug repurposing: Primary screen for Rh18 cells (AID 1347102); note: nearly all actives have a fitted effect of over 65% in size
Summary of the method: as §3

[17] = qHTS of pediatric cancer cell lines to identify multiple opportunities for drug repurposing: Primary screen for OHS-50 cells (AID 1347103); note: nearly all actives have a fitted effect of over 40% in size
Summary of the method: as §4

[18] = qHTS of pediatric cancer cell lines to identify multiple opportunities for drug repurposing: Primary screen for RD cells (AID 1347104); note: nearly all actives have a fitted effect of over 55% in size
Summary of the method: as §2

[19] = qHTS of pediatric cancer cell lines to identify multiple opportunities for drug repurposing: Primary screen for SK-N-MC cells (AID 1347093); note: potency is the fitted concentration of half-maximal effect
Summary of the method: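 Metabolically active cells were quantified by ATP-dependent luminescence (CellTiter-Glo, 15 min at room temperature) following 48 h treatment. Cells had been plated at 500-1,000 per well and settled for 5 h beforehand.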

[20] = qHTS of pediatric cancer cell lines to identify multiple opportunities for drug repurposing: Primary screen for MG 63 (6-TG R) cells (AID 1347105); note: nearly all actives have a fitted effect of over 50% in size
Summary of the method: as §2

Row | Structure (SMILES) | Potency [1] | Potency [2] | Potency [3] | Potency [4] | Potency [5] | Potency [6] | Potency [7] | Potency [8] | Potency [9] | Potency [10] | Potency [11] | Potency [12] | Potency [13] | Potency [14] | Potency [15] | Potency [16] | Potency [17] | Potency [18] | Potency [19] | Potency [20]
1 | CCC1(c2ccc(N)cc2)CCC(=O)NC1=O (centres undefined) | inactive | inactive | inactive | inactive | inactive | inactive | inactive | inactive | inactive | inactive | inactive | inactive | inactive | inactive | inactive | inactive | inactive | inactive |  | 
2 | CCCCCCC(=O)CCCCCC/C=C/C[C@@H](O)[C@H](O)[C@@](N)(CO)C(=O)O | inactive | inactive | inactive | inactive | inactive | inactive | inactive | inactive | inactive |  |  | inactive |  | inactive | inactive | inactive |  | inactive | inactive | 
3 | Nc1ccccc1 | inactive | inactive | inactive | inactive | inactive | inactive | inactive | inactive | inactive | inactive | inactive | inactive |  | inactive | inactive | inactive | inactive | inactive |  | inactive
4 | O=C(N/N=C/c1ccc([N+](=O)[O-])o1)c1cc([N+](=O)[O-])cc([N+](=O)[O-])c1O | inactive | inactive | inactive | inactive | inactive | inactive | inactive | inactive | inactive | inactive | inactive | inactive | inactive | inactive | inactive | inactive | inactive | inactive |  | 
5 | CN1C(=O)CCS(=O)(=O)C1c1ccc(Cl)cc1 (centres undefined) | inactive | inactive | inactive | inactive | inactive | inactive | inactive | inactive | inactive |  | inactive | inactive | inactive | inactive | inactive | inactive | inactive | inactive | inactive | 
6 | Oc1ccc(Cl)cc1 | inactive | inactive | inactive | inactive | inactive | inactive | inactive | inactive | inactive |  | inactive | inactive | inactive | inactive | inactive | inactive | inactive | inactive | inactive | inactive
7 | CC(C)C[C@H](CN)CC(=O)O | inactive | inactive | inactive | inactive | inactive | inactive | inactive | inactive | inactive | inactive | inactive |  |  | inactive | inactive | inactive | inactive | inactive | 23.5 µM (active) | inactive
8 | C=C(C)[C@H]1CN[C@H](C(=O)O)[C@H]1CC(=O)O | inactive | inactive | inactive | inactive | inactive | inactive | inactive | inactive | inactive | inactive | inactive | inactive | inactive | inactive | inactive | inactive | inactive | inactive |  | inactive
9 | CNC(C)(C)Cc1ccccc1 | inactive | inactive | inactive | inactive | inactive | inactive | inactive | inactive | inactive | inactive | inactive | inactive | inactive | inactive | inactive | inactive | inactive | inactive |  | 
10 | CCC1(CC)C(=O)C=CNC1=O | inactive | inactive | inactive | inactive | inactive | inactive | inactive | inactive | inactive | inactive | inactive | inactive | inactive | inactive | inactive | inactive | inactive | inactive |  | inactive
11 | COP(=S)(OC)Oc1ccc(S(=O)(=O)N(C)C)cc1 | inactive | inactive | inactive | inactive | inactive | inactive | inactive | inactive | inactive | inactive | inactive | inactive | inactive | inactive | inactive | inactive | inactive | inactive |  | inactive
12 | O=C1c2ccccc2C(=O)c2ccccc21 | inactive | inactive | inactive | inactive | inactive | inactive | inactive | inactive | inactive | inactive | inactive | inactive | inactive | inactive | inactive | inactive | inactive | inactive |  | inactive
13 | c1ccc2c(c1)sc1ccccc12 | inactive | inactive | inactive | inactive | inactive | inactive | inactive | inactive | inactive | inactive |  | inactive | inactive | inactive | inactive | inactive | inactive | inactive | inactive | inactive
14 | CN1C(=O)COc2c(C(=O)NC3CN4CCC3CC4)cc(Cl)cc21 (centres undefined) | inactive | inactive | inactive | inactive | inactive | inactive | inactive | inactive | inactive | inactive | inactive | inactive | inactive | inactive | inactive | inactive | inactive | inactive |  | 
15 | CCN[C@@H](C)Cc1cccc(C(F)(F)F)c1 | inactive | inactive | inactive | inactive | inactive | inactive | inactive | inactive | inactive | inactive | inactive | inactive | inactive | inactive | inactive | inactive | inactive | inactive |  | inactive
16 | O=C1OC(c2ccc(O)c(S(=O)(=O)O)c2)(c2ccc(O)c(S(=O)(=O)O)c2)c2c(Br)c(Br)c(Br)c(Br)c21 | inactive | inactive | inactive | inactive | inactive | inactive | inactive | inactive | inactive |  | inactive | inactive | inactive | inactive | inactive | inactive | inactive | inactive | inactive | inactive
17 | CC(=O)OCC1=C(C(=O)O)N2C(=O)[C@@H](N)[C@H]2SC1 | inactive | inactive | inactive | inactive | inactive | inactive | inactive | inactive | inactive | inactive | inactive | inactive |  | inactive | inactive | inactive | inactive | inactive |  | inactive
18 | O=c1[nH]c2ccccc2n1C1CCNCC1 | inactive | inactive | inactive | inactive | inactive | inactive | inactive | inactive | inactive | inactive | inactive | inactive |  | inactive | inactive | inactive | inactive | inactive |  | inactive
19 | C#CC(O)(C=CCl)CC (centres undefined) | inactive | inactive | inactive | inactive | inactive | inactive | inactive | inactive | inactive | inactive | inactive | inactive |  | inactive | inactive | inactive | inactive | inactive |  | inactive
20 | COP(=S)(OC)Oc1cc(Cl)c(Cl)cc1Cl | inactive | inactive | inactive | inactive | inactive | inactive | inactive | inactive | inactive |  | inactive | inactive | inactive | inactive | inactive | inactive | inactive | inactive | inactive | 
21 | O=C(O)c1ccc(=O)[nH]c1 | inactive | inactive | inactive | inactive | inactive | inactive | inactive | inactive | inactive |  | inactive | inactive |  | inactive | inactive | inactive | inactive | inactive | inactive | inactive
22 | CCN(CCO)CCn1c(Cc2ccccc2)nc2c1c(=O)n(C)c(=O)n2C | inactive | inactive | inactive | inactive | inactive | inactive | inactive | inactive | inactive |  | inactive | inactive | inactive | inactive | inactive | inactive | inactive | inactive | inactive | 
23 | ClCCN1CCCC1 | inactive | inactive | inactive | inactive | inactive | inactive | inactive | inactive | inactive |  | inactive | inactive |  | inactive | inactive | inactive | inactive | inactive | inactive | inactive
24 | NC1=NC(=O)C(c2ccccc2)O1 (centres undefined) | inactive | inactive | inactive | inactive | inactive | inactive | inactive | inactive | inactive | inactive | inactive | inactive |  | inactive | inactive | inactive | inactive | inactive |  | inactive
25 | CC(=O)C1CCOC1=O (centres undefined) | inactive | inactive | inactive | inactive | inactive | inactive | inactive | inactive | inactive |  | inactive | inactive |  | inactive | inactive | inactive | inactive | inactive | inactive | inactive
26 | C=CCC1(C(C)CC)C(=O)NC(=O)NC1=O (centres undefined) | inactive | inactive | inactive | inactive | inactive | inactive | inactive | inactive | inactive | inactive | inactive |  | inactive | inactive | inactive | inactive | inactive | inactive |  | 
27 | CCC(CC)(CNC(=O)CCCO)c1cccc(OC)c1 | inactive | inactive | inactive | inactive | inactive | inactive | inactive | inactive | inactive |  | inactive | inactive | inactive | inactive | inactive | inactive | inactive | inactive |  | 
28 | O=C1CN=C(c2ccccc2)c2cc([N+](=O)[O-])ccc2N1 | inactive | inactive | inactive | inactive | inactive | inactive | inactive | inactive | inactive |  |  | inactive | inactive | inactive | inactive | inactive | inactive | inactive |  | 
29 | CCCN(CCC)C(=O)Cc1c(-c2ccc(Cl)cc2)nc2ccc(Cl)cn12 | inactive | inactive | inactive | inactive | inactive |  |  | inactive | inactive | inactive | inactive | inactive |  | inactive |  | inactive |  | inactive | 16.8 µM (active) | 
